According to PubChem BioAssay:
Activity calls are given as the source filed them.

Tests used:
[1] = test system: Plasmodium falciparum Sir2 (PF13_0152, Sir2A); assay: Plasmodium falciparum Sir2A binding compounds – biochemical, small-molecule microarray, 635 nm fluorescence, primary screen (AID 1098); details: fluorescence 635 nm, higher = more signal;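 note: score merges spot fluorescence intensity with its signal-to-noise ratio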
[2] = probe aDKK1 binding to arrayed compounds – biochemical, biotinylated probe, 635/667 nm fluorescence, primary screen (AID 1099); details: small-molecule microarray, higher = more signal;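 note: score merges 667nm spot fluorescence with signal to noise across triplicate slides; reference of the scale not given here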
[3] = probe aCHRDL2 binding to arrayed compounds – biochemical, biotinylated probe, 635/667 nm fluorescence, primary screen (AID 1100); details: small-molecule microarray, higher = more signal
[4] = change in splice reporter luminescence, either direction, cell-based, HEK293, spliceosome inhibition project, primary screen (AID 1101); details: HEK293 splicing luciferase reporter, 24 h, higher = more signal, called active from +8 up or from −8 down;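 note: HEK293 cells carrying a splicing-competent luciferase reporter gene; test concentration not given here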
[5] = molecular target: Fibroblast growth factor 10 (Homo sapiens) (UniProt O15520); assay: compounds binding fibroblast growth factor 10 – biochemical, small-molecule microarray, 635 nm fluorescence, primary screen (AID 1102); details: FGF10 binding, fluorescence 635 nm, higher = more signal
Sequence of Fibroblast growth factor 10 (Homo sapiens) (O15520 whole entry, looked up): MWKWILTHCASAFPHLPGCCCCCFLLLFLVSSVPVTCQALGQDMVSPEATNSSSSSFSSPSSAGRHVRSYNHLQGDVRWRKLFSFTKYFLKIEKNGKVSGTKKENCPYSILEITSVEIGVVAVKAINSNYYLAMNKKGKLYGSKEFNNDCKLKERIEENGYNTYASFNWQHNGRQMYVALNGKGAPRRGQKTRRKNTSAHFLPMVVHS

[6] = test system: glycogen synthase kinase-3 (GSK3A per assay name; protocol says GSK3B); assay: compounds binding glycogen synthase kinase-3 – biochemical, small-molecule microarray, 635 nm fluorescence, GSK3A, primary screen (AID 1103); details: fluorescence 635 nm, higher = more signal; note: the record names both GSK3A and GSK3B
[7] = molecular target: Epidermal growth factor receptor (Homo sapiens) (UniProt P00533); assay: compounds binding epidermal growth factor receptor – biochemical, small-molecule microarray, 635 nm fluorescence, primary screen (AID 1104); details: EGFR binding, higher = more signal;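 note: score merges 667 nm emission intensity with spot signal to noise over triplicate slides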
Sequence of Epidermal growth factor receptor (Homo sapiens) (P00533 whole entry, looked up): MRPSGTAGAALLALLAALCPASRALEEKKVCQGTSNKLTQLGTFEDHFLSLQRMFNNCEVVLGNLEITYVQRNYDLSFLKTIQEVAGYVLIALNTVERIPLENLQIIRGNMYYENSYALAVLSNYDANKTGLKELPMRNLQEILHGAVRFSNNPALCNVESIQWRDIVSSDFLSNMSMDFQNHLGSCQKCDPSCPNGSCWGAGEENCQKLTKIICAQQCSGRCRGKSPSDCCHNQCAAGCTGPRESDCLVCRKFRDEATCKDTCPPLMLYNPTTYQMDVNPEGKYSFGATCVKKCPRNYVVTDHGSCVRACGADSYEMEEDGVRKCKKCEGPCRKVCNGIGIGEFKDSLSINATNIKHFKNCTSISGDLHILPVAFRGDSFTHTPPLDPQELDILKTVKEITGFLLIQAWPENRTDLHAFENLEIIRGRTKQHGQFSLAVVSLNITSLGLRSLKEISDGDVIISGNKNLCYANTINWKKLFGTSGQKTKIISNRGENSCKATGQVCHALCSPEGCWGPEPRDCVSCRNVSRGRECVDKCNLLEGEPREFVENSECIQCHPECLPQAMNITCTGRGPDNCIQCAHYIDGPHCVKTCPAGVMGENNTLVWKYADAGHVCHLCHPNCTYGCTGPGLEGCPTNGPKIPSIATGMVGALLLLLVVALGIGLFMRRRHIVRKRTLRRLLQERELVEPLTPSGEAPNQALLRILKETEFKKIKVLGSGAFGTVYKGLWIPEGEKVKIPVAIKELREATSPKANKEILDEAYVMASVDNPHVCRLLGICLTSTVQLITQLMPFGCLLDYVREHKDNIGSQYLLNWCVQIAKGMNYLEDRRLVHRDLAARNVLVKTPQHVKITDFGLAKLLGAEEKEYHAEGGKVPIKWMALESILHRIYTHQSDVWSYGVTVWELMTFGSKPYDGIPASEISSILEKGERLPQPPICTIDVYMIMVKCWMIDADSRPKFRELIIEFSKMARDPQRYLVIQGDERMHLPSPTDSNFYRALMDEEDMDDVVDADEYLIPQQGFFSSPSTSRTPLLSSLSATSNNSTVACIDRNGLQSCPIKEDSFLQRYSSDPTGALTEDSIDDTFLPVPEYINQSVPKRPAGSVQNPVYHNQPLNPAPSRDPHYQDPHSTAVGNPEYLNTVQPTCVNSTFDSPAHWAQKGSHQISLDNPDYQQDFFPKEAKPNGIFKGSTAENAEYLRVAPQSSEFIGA

[8] = molecular target: Follistatin-related protein 3 (Homo sapiens) (UniProt O95633); assay: compounds binding follistatin-related protein 3 – biochemical, small-molecule microarray, 635 nm fluorescence, primary screen (AID 1105); details: FSTL3 binding, higher = more signal;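 note: score merges emission near 667 nm and signal to noise per printed spot across three slides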
Sequence of Follistatin-related protein 3 (Homo sapiens) (O95633 whole entry, looked up): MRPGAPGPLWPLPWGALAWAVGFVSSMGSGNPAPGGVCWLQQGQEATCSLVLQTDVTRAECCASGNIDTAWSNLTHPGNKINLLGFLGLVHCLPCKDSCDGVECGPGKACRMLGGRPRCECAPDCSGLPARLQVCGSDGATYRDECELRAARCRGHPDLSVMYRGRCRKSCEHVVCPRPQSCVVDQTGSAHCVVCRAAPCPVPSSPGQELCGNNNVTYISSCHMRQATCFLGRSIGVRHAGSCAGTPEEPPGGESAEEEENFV

[9] = molecular target: Dickkopf-related protein 1 (Homo sapiens) (UniProt O94907); assay: small molecules binding DKK1 protein – biochemical, small-molecule microarray, 635 nm fluorescence scan, primary screen (AID 1106); details: higher = more signal;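 note: score merges emission near 667 nm with signal to noise over three replicate slides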
Sequence of Dickkopf-related protein 1 (Homo sapiens) (O94907 whole entry, looked up): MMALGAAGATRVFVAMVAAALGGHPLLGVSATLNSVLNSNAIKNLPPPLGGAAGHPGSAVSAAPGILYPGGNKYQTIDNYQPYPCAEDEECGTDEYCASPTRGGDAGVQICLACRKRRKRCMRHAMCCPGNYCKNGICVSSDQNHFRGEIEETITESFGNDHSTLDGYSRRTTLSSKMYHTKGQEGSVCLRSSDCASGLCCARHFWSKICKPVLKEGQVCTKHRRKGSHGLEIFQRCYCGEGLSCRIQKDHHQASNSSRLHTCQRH

[10] = test system: Inhibin beta A chain (activin A); assay: small molecules binding activin A – biochemical, small-molecule microarray, 635 nm fluorescence scan, primary screen (AID 1107); details: INHBA, higher = more signal;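 note: mouse activin A protein probed at 4.33 µg/mL on printed slides; score merges bound-protein fluorescence near 667 nm with spot signal-to-noise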

## COc1ccc([Si](C)(C)[C@H]2[C@H](CCO)O[C@@]3(C(=O)N(Cc4cccc(NC(=O)[C@H](C)O)c4)c4ccccc43)[C@@H]2C)cc1
[1]
  composite z-score: 1.01
[2]
  composite z-score: -0.146
[3]
  composite z-score: -0.026
[4]
  z-score: -2.55 (inactive)
[5]
  composite z-score: 1.01
[6]
  composite z-score: 0.738
[7]
  composite z-score: 0.382
[8]
  composite z-score: 0.901
[9]
  composite z-score: 0.507
[10]
  composite z-score: 0.106

## O=C1C[C@@H](O)[C@@H](O)[C@@H]2[C@@H]3C(=O)N(Cc4ccc5c(c4)OCO5)C(=O)[C@@H]3CC[C@@H]12
[1]
  composite z-score: 0.27
[2]
  composite z-score: -0.159
[3]
  composite z-score: -0.562
[4]
  z-score: 0.706 (inactive)
[5]
  composite z-score: 0.715
[6]
  composite z-score: 0.45
[7]
  composite z-score: 0.428
[8]
  composite z-score: 0.675
[9]
  composite z-score: 0.78
[10]
  composite z-score: 0.365

## CC(=O)OC[C@H]1O[C@@H](ON=C[C@@H](C)[C@H](OCc2ccccc2)C(C)C)[C@H](OC(C)=O)[C@@H](OC(C)=O)[C@@H]1OC(C)=O
[1]
  composite z-score: -0.0075
[2]
  composite z-score: 0.129
[3]
  composite z-score: 0.169
[4]
  z-score: 0.14 (inactive)
[5]
  composite z-score: -0.167
[6]
  composite z-score: 0.623
[7]
  composite z-score: 0.338
[8]
  composite z-score: -0.39
[9]
  composite z-score: -1.22
[10]
  composite z-score: -1.82

## O=C1O[C@@H](c2ccccc2)[C@@H](c2ccccc2)N2[C@@H](c3ccc(OCCO)cc3)[C@]3(C(=O)Nc4ccc(C#CCCO)cc43)[C@@H](C(=O)N3CCCCCCC3)[C@H]12
[1]
  composite z-score: 1.85
[2]
  composite z-score: 2.25
[3]
  composite z-score: 1.13
[4]
  z-score: -0.277 (inactive)
[5]
  composite z-score: 1.22
[6]
  composite z-score: 1.32
[7]
  composite z-score: 0.744
[8]
  composite z-score: 1.55
[9]
  composite z-score: 1.78
[10]
  composite z-score: 1.71

## O=C1[C@H]2[C@H]3[C@H](O)[C@H](O)CC(=NO[C@@H]4O[C@H](CO)[C@@H](O)[C@H](O)[C@H]4O)[C@@H]3CC[C@H]2C(=O)N1Cc1ccccc1
[1]
  composite z-score: 0.133
[2]
  composite z-score: -0.195
[3]
  composite z-score: -0.269
[4]
  z-score: -0.847 (inactive)
[5]
  composite z-score: 0.503
[6]
  composite z-score: -0.817
[7]
  composite z-score: 0.331
[8]
  composite z-score: -0.0746
[9]
  composite z-score: -0.0034
[10]
  composite z-score: -1.43

## CC(C)(C)OC(=O)CC[C@]1(C(N)=O)COC(c2ccc(OCCCO)cc2)=N1
[1]
  composite z-score: 0.755
[2]
  composite z-score: 1.59
[3]
  composite z-score: 1.38
[4]
  z-score: -0.337 (inactive)
[5]
  composite z-score: 1.34
[6]
  composite z-score: 0.977
[7]
  composite z-score: -0.395
[8]
  composite z-score: 0.278
[9]
  composite z-score: -0.385
[10]
  composite z-score: 0.976

## COCCNC(=O)OCC1CCCC2(CC(OC(=O)NCCc3ccc(F)cc3)CC(CCC(=O)N[C@@H](C)C(=O)OC)O2)O1 (stereo not given in full)
[1]
  composite z-score: 1.16
[2]
  composite z-score: -0.115
[3]
  composite z-score: -0.273
[4]
  z-score: -1.09 (inactive)
[5]
  composite z-score: 0.842
[6]
  composite z-score: 1.26
[7]
  composite z-score: 0.601
[8]
  composite z-score: 1.22
[9]
  composite z-score: 0.932
[10]
  composite z-score: 0.415

## O=C1[C@H]2[C@H]3[C@H](O)[C@H](O)CC(=NOC[C@@H](O)COCc4ccco4)[C@@H]3CC[C@H]2C(=O)N1c1ccc(F)cc1F
[1]
  composite z-score: 0.365
[2]
  composite z-score: -0.399
[3]
  composite z-score: -0.712
[4]
  z-score: 0.237 (inactive)
[5]
  composite z-score: 0.579
[6]
  composite z-score: 0.318
[7]
  composite z-score: 0.931
[8]
  composite z-score: 0.499
[9]
  composite z-score: 0.671
[10]
  composite z-score: 0.574

## CC[C@@H](c1ccccc1)n1c(=O)n2n(c1=O)[C@H]1[C@H](O)[C@@H]3O[C@@H]3C(=NOCC=C(C)CCC=C(C)C)[C@H]1CC2
[1]
  composite z-score: 0.785
[2]
  composite z-score: -0.156
[3]
  composite z-score: -0.359
[4]
  z-score: 1.95 (inactive)
[5]
  composite z-score: 0.524
[6]
  composite z-score: 0.412
[7]
  composite z-score: 0.446
[8]
  composite z-score: 1.27
[9]
  composite z-score: 0.916
[10]
  composite z-score: 0.619

## CCOC(=O)CCN1C(=O)[C@H]2[C@H]3[C@H](O)[C@H](O)CC(=NOCc4ccccc4)[C@@H]3CC[C@H]2C1=O
[1]
  composite z-score: 0.174
[2]
  composite z-score: -0.206
[3]
  composite z-score: -0.608
[4]
  z-score: 0.0671 (inactive)
[5]
  composite z-score: 0.526
[6]
  composite z-score: 0.597
[7]
  composite z-score: 0.641
[8]
  composite z-score: 0.749
[9]
  composite z-score: 0.4
[10]
  composite z-score: 0.0727

## COc1ccc(O[C@H]2C=C[C@@H](c3ccccc3)O[C@@H]2COC(=O)N2CCCCC2)cc1
[1]
  composite z-score: -0.0945
[2]
  composite z-score: -0.173
[3]
  composite z-score: -0.225
[4]
  z-score: 0.757 (inactive)
[5]
  composite z-score: -0.398
[6]
  composite z-score: -0.732
[7]
  composite z-score: 0.0392
[8]
  composite z-score: -0.0999
[9]
  composite z-score: 0.0004
[10]
  composite z-score: 1.42

## CCOC(=O)C1=CC[C@H]2C(=O)N(CC)C(=O)[C@@H]12
[1]
  composite z-score: 0.762
[2]
  composite z-score: -0.146
[3]
  composite z-score: -0.242
[4]
  z-score: -0.253 (inactive)
[5]
  composite z-score: 1.07
[6]
  composite z-score: 0.947
[7]
  composite z-score: 0.0746
[8]
  composite z-score: 0.933
[9]
  composite z-score: 0.0851
[10]
  composite z-score: 0.666

## CCOC(=O)CCN1C(=O)[C@H]2[C@H]3[C@H](O)[C@H](O)CC(=NOC[C@@H](O)COCc4ccco4)[C@H]3CC[C@H]2C1=O
[1]
  composite z-score: 0.413
[2]
  composite z-score: 0.0262
[3]
  composite z-score: -0.5
[4]
  z-score: -1.12 (inactive)
[5]
  composite z-score: 0.449
[6]
  composite z-score: 0.596
[7]
  composite z-score: 0.328
[8]
  composite z-score: 0.608
[9]
  composite z-score: 0.433
[10]
  composite z-score: 0.0553

## O=C1O[C@@H](c2ccccc2)[C@@H](c2ccccc2)N2[C@@H](c3ccccc3OCCO)[C@]3(C(=O)Nc4ccc(C#CCCO)cc43)[C@@H](C(=O)O)[C@H]12
[1]
  composite z-score: 1.58
[2]
  composite z-score: -0.878
[3]
  composite z-score: -0.721
[4]
  z-score: -2.02 (inactive)
[5]
  composite z-score: 0.608
[6]
  composite z-score: 1.03
[7]
  composite z-score: -0.0589
[8]
  composite z-score: 0.14
[9]
  composite z-score: -0.167
[10]
  composite z-score: 1.24

## CCOC(=O)[C@H](Cc1ccccc1)NC(=O)CCC1CC(OC(=O)NCc2ccc3c(c2)OCO3)CC2(CCCC(COC(=O)NCc3ccccc3)O2)O1 (stereo not given in full)
[1]
  composite z-score: 0.403
[2]
  composite z-score: -0.125
[3]
  composite z-score: -0.468
[4]
  z-score: -1.03 (inactive)
[5]
  composite z-score: 1.02
[6]
  composite z-score: 0.78
[7]
  composite z-score: 0.361
[8]
  composite z-score: 1.02
[9]
  composite z-score: 0.606
[10]
  composite z-score: -0.303

## O=C1[C@H]2[C@H]3[C@H](O)[C@H](O)CC(=NOCc4ccccc4)[C@@H]3CC[C@H]2C(=O)N1Cc1ccccc1
[1]
  composite z-score: -0.935
[2]
  composite z-score: -0.206
[3]
  composite z-score: -0.571
[4]
  z-score: -0.491 (inactive)
[5]
  composite z-score: 0.43
[6]
  composite z-score: 0.75
[7]
  composite z-score: 0.453
[8]
  composite z-score: 0.58
[9]
  composite z-score: 0.544
[10]
  composite z-score: -0.359

## O=C1CCCC=C1C(O)CCOCc1ccccc1 (stereo not given)
[1]
  composite z-score: 0.265
[2]
  composite z-score: -0.229
[3]
  composite z-score: -0.513
[4]
  z-score: 0.322 (inactive)
[5]
  composite z-score: 0.154
[6]
  composite z-score: -0.391
[7]
  composite z-score: 0.255
[8]
  composite z-score: -0.0207
[9]
  composite z-score: 0.428
[10]
  composite z-score: 0.13
